In the library only some 10% were active in any assay of this set; here they are far more common.
Pf growth 96h – inhibits malaria parasite growth, 96 h. P. falciparum luciferase reporter growth, 96 h. Potency, µM (top dose mostly 28.7 µM), for inactives: at the highest dose activity change, negative = inhibition, most hits filed as inhibitors. actives 6.9% (n = 320,000); active = well fitted inhibition curve with a large enough effect; inconclusive = small, poorly fitted or top-dose-only effect, or another doubt; inactive = no such curve, though single readings can be large or run the other way; also: % is scaled to controls: 0 for no effect and ±100 for the full control effect
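Erythrocytes infected with luciferase-expressing P. falciparum were dispensed at 2% hematocrit and 0.05% parasitemia (final), then incubated with compounds 96 hours at 37 C in 5% CO2. Luminescence after detection reagent addition reported growth.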
Pf growth 48h – inhibits P. falciparum growth in the first generation, 48 h; P. falciparum luciferase growth in erythrocytes, 48 h; actives 5.9% (n = 310,000); AID 504832; Potency, µM (top dose mostly 28.7 µM), without a hit: at the top dose activity change, negative = inhibition, actives largely listed as inhibitors; active = well fitted inhibition curve with a large enough effect; inconclusive = small, poorly fitted or top-dose-only effect, or another doubt; inactive = no such curve, though single readings can be large or run the other way; also: % is scaled to controls: 0 for no effect and ±100 for the full control effect
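Growth was read as firefly luciferase luminescence after a 48 h, 37 C, 5% CO2 exposure of compounds to reporter-bearing P. falciparum cultures (0.1% parasitemia, 2% hematocrit final) in Albumax-supplemented RPMI 1640.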
NS1 function inh – blocks influenza NS1 protein function; Potency, µM (series often up to 46.1 µM), inactives show top-dose activity, positive = more growth; actives 0.4% (n = 270,000); also: actives are rising curves; nearly all actives have a fitted effect of over 50% in size
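Read-out: OD600 growth recovery of NS1-expressing budding yeast. Cells grown overnight at 30C in -URA glucose medium, washed, resuspended and diluted 1:100 in 2% galactose assay medium, pH 6.0. Same strain lacking NS1 served as positive control.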
SARS PLpro yeast – blocks SARS-CoV papain-like protease in a yeast assay | AID 485353 | actives 0.19% (n = 330,000) | S. cerevisiae expressing SARS-CoV PLpro, growth rescue | Potency, µM (doses to about 32.9 µM), without a hit: top-dose activity, positive = growth rescue, actives largely listed as activators; also: 0% is about no effect; nearly all actives have a fitted effect of over 55% in size
Starred values were filed as active, the others as inactive; ? = inconclusive; . = not tested or not shown; [ ] = dose if it differs, or a comment. Unless noted, calls follow the shape of the full dose curve. Potency is read from the fitted curve at half-maximal effect.

SMILES	Pf growth 96h	Pf growth 48h	NS1 function inh	SARS PLpro yeast
O=C(NNC(=S)NCc1ccc(Cl)cc1)c1ccc2c(c1)OCO2	?	14%	-1%	-1%
Nc1nc(Nc2ccccc2Br)nc(C(F)(F)F)n1	10µM*	47%	-33%	-11%
CCOc1ccc(OCCNCc2ccc(OC(C)C(=O)N(C)C)c(OCC)c2)cc1 (stereo unspecified)	-9%	.	-1%	2%
Cc1cc(=O)[nH]c(SCc2ccccc2)n1	3%	12µM*	10%	6%
CC1N(C)c2cc(NC(=O)c3cccs3)c(P(=O)(Nc3ccc([N+](=O)[O-])cc3)N3CCOCC3)cc2C1(C)C (stereo unspecified)	?	13µM*	14%	3%
CCCCCOc1ccc(/C=c2\sc3ncnn3c2=O)cc1	-10%	27%	-2%	-6%
N#C/C(=C\c1ccc(-c2cccc([N+](=O)[O-])c2)o1)C(=O)Nc1nc(-c2cccs2)cs1	109%	?	3%	-1%
COc1ccc(S(=O)(=O)N2CC(O)CC2C(=O)OCC(=O)Nc2ccc(Cl)cn2)cc1 (stereo unspecified)	1.5µM*	7%	-1%	-2%
Cc1cc(C)cc(N(C(C)C(=O)N2CCCC2)S(C)(=O)=O)c1 (stereo unspecified)	72%	-1%	1%	19%
O=C1C=C(Nc2ccccc2)CC(c2ccccc2)C1 (stereo unspecified)	1.9µM*	-14%	.	0%
O=C(N/N=C/c1ccncc1)c1ccc(COc2cccc3cccnc23)cc1	?	8.3µM*	.	1%
Cc1ccc2nc(/N=C(\N)NC(=O)N3c4ccccc4Sc4ccccc43)nc(C)c2c1	354%	-18%	-8%	-15%
Cc1ccccc1NC(=S)c1ccc2ccccc2n1	20%	-27%	2%	-25%
CN1C2CCC1/C(=C\c1ccccc1)C(=O)/C2=C\c1ccccc1	?	1µM*	-58%	-7%
O=c1c2cn[nH]c2nc(SCc2cc(=O)n3cc(Br)ccc3n2)n1-c1ccc(Br)cc1	-28%	12µM*	.	-4%
COc1cccc(CNC(=O)c2ccccc2NC(=O)C2=C(C)OCCS2)c1OC	?	?	-7%	-10%
CC(C)(C)C(=O)NC(=S)Nc1cccc(C(=O)O)c1	33%[5.75 µM]	213%	0%	0%
O=C(NCCN1CCOCC1)c1ccc2c(c1)N(Cc1ccccc1)C(=O)c1ccccc1S2	-18%	?	-5%	.
CCN(CC)S(=O)(=O)c1cccc(C(=O)N[C@H](C(=O)O)C(C)C)c1	17%	.	9%	-2%
COc1ccc(CC(=O)NCc2cccc(CNC(=O)Cc3ccc(OC)c(OC)c3)c2)cc1OC	8.3µM*	-17%	0%	-7%
Cc1nc(SCC(=O)Nc2nnc(C(C)C)s2)n[nH]1	9%	0%	-2%	2%
COC(=O)NCCOC(=O)N(O)c1ccc(Br)cc1	?	9.3µM*	?	4%
Cc1[nH]c2ccccc2c1C(=O)C(=O)N1CCN(c2cccc(Cl)c2)CC1	?	14%	-87%	-7%
CCCCn1c(NCCN(C)C)nc2c1c(=O)[nH]c(=O)n2C	4.7µM*	24%	4%	-12%
COc1ccc(-c2csc(N(C)C(=O)c3ccco3)n2)cc1	-6%	98%	-12%	-1%
Cc1ccc2sc(-c3ccc(NC(=O)CCN4C(=O)c5ccccc5C4=O)cc3)nc2c1	9.3µM*	137%	4%	-2%
COc1ccc2c(c1)c(C(C)=O)c(C)n2CCc1ccccc1	-8%	-7%	-3%	0%
COc1ccc(/C(C)=N/NC(=O)Cn2nc([N+](=O)[O-])cc2C)cc1	0%	?	3%	1%
O=C1CCC(=O)N1CNc1ccc(Oc2ccccc2)cc1	2%	9%	-16%	.

Screening data from PubChem.
